Test results from PubChem BioAssay AID1159580 (chemical genetic matrix, 2015).
Values joined by “and” are separate entries in the source; they are usually repeats but may differ in a detail not shown here. Equal entries are not always repeated. Out of some 5,500 compounds screened, about 2,000 (36%) were called active. Not shown: some 18% with an inconclusive outcome. Rule as the data show it: active = normalized growth mostly below about 0.91 (no sharp cut-off); inconclusive = no clear call, values can overlap the other calls; inactive = mostly above about 0.92. Some of the results follow. Some structures have more than one record in an assay (separate samples or runs), and their calls can disagree.

Assay: chemical genetic growth profiling, strain panel (AID 1159580);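 also: tested at 20 µM; growth read once vehicle control cultures reached saturation at 30 °C; 1 = growth at the plate median or of vehicle wells; lower values mean less growth of the strain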
Conditions: growth OD

Measured: normalized growth

O=c1c2ccccc2[se]n1-c1ccccc1
0.116 (active) and 0.922 (inactive): S. cerevisiae deletion strains, locus YMR307W, strain GAS1, stronger effect = lower value
0.0495 (active) and 0.989 (inactive): S. cerevisiae deletion strains, locus YNL322C, strain KRE1, stronger effect = lower value
inactive: S. cerevisiae deletion strains, locus YLR058C, strain SHM2, stronger effect = lower value 0.955 | S. cerevisiae deletion strains, locus YNL175C, strain NOP13, stronger effect = lower value 0.998 | S. cerevisiae deletion strains, locus YNL183C, strain NPR1, stronger effect = lower value 0.841 | S. cerevisiae deletion strains, locus YNL197C, strain WHI3, stronger effect = lower value 0.924 | S. cerevisiae deletion strains, locus YOL012C, strain htz1 0.238 | S. cerevisiae deletion strains, locus YOL147C, strain pex11, stronger effect = lower value 1.01 | S. cerevisiae deletion strains, locus YOR144C, strain elg1, stronger effect = lower value 1.01 | S. cerevisiae deletion strains, locus YOR290C, strain snf2, stronger effect = lower value 0.888
0.0501 (active) and 0.992 (inactive): S. cerevisiae deletion strains, locus YPL241C, strain CIN2, stronger effect = lower value
active: S. cerevisiae deletion strains, locus YJR075W, strain HOC1, stronger effect = lower value 0.0678 | S. cerevisiae deletion strains, locus YKL068W, stronger effect = lower value 0.0623 | S. cerevisiae deletion strains, locus YKL085W, strain MDH1 (second series), stronger effect = lower value 0.0549 | S. cerevisiae deletion strains, locus YKL085W, strain MDH1, stronger effect = lower value 0.0549 | S. cerevisiae deletion strains, locus YKL160W, strain elf1, stronger effect = lower value 0.0672 | S. cerevisiae deletion strains, locus YKL190W, strain CNB1, stronger effect = lower value 0.0495 | S. cerevisiae deletion strains, locus YKR001C, strain vps1, stronger effect = lower value 0.064 | S. cerevisiae deletion strains, locus YKR026C, strain gcn3, stronger effect = lower value 0.0615 | S. cerevisiae deletion strains, locus YKR091W, strain srl3, stronger effect = lower value 0.0622 | S. cerevisiae deletion strains, locus YLL001W, strain dnm1, stronger effect = lower value 0.0729 | S. cerevisiae deletion strains, locus YLL026W, stronger effect = lower value 0.0595 | S. cerevisiae deletion strains, locus YLL041C, strain sdh2, stronger effect = lower value 0.0595 | S. cerevisiae deletion strains, locus YLR027C, strain aat2, stronger effect = lower value 0.0567 | S. cerevisiae deletion strains, locus YLR039C, strain RIC1, stronger effect = lower value 0.0906 | S. cerevisiae deletion strains, locus YLR102C, strain apc9, stronger effect = lower value 0.0627 | S. cerevisiae deletion strains, locus YLR113W, strain HOG1, stronger effect = lower value 0.138 | S. cerevisiae deletion strains, locus YLR221C, strain rsa3, stronger effect = lower value 0.061 | S. cerevisiae deletion strains, locus YLR258W, strain gsy2, stronger effect = lower value 0.0609 | S. cerevisiae deletion strains, locus YLR262C, strain YPT6 (second series), stronger effect = lower value 0.0795 | S. cerevisiae deletion strains, locus YLR262C, strain YPT6, stronger effect = lower value 0.0981 | S. cerevisiae deletion strains, locus YLR268W, strain sec22, stronger effect = lower value 0.0733 | S. cerevisiae deletion strains, locus YLR320W, strain mms22, stronger effect = lower value 0.0819 | S. cerevisiae deletion strains, locus YLR330W, strain CHS5, stronger effect = lower value 0.0552 | S. cerevisiae deletion strains, locus YLR342W, strain FKS1 (second series), stronger effect = lower value 0.0785 | S. cerevisiae deletion strains, locus YLR342W, strain FKS1, stronger effect = lower value 0.0773 | S. cerevisiae deletion strains, locus YLR357W, strain rsc2, stronger effect = lower value 0.117 | S. cerevisiae deletion strains, locus YLR370C, strain arc18, stronger effect = lower value 0.0623 | S. cerevisiae deletion strains, locus YLR371W, strain rom2, stronger effect = lower value 0.0624 | S. cerevisiae deletion strains, locus YLR384C, strain iki3, stronger effect = lower value 0.554 | S. cerevisiae deletion strains, locus YLR418C, strain cdc73, stronger effect = lower value 0.0967 | S. cerevisiae deletion strains, locus YML016C, strain PPZ1, stronger effect = lower value 0.0497 | S. cerevisiae deletion strains, locus YML032C, strain rad52, stronger effect = lower value 0.832 | S. cerevisiae deletion strains, locus YML120C, strain ndi1, stronger effect = lower value 0.724 | S. cerevisiae deletion strains, locus YML124C, strain tub3, stronger effect = lower value 0.0602 | S. cerevisiae deletion strains, locus YMR058W, strain fet3, stronger effect = lower value 0.062 | S. cerevisiae deletion strains, locus YMR078C, strain ctf18, stronger effect = lower value 0.0748 | S. cerevisiae deletion strains, locus YMR125W, strain sto1, stronger effect = lower value 0.0783 | S. cerevisiae deletion strains, locus YMR129W, stronger effect = lower value 0.0579 | S. cerevisiae deletion strains, locus YMR205C, strain PFK2, stronger effect = lower value 0.134 | S. cerevisiae deletion strains, locus YMR223W, strain ubp8, stronger effect = lower value 0.0699 | S. cerevisiae deletion strains, locus YMR231W, strain pep5, stronger effect = lower value 0.0661 | S. cerevisiae deletion strains, locus YMR263W, strain SAP30, stronger effect = lower value 0.065 | S. cerevisiae deletion strains, locus YNL067W, strain RPL9B, stronger effect = lower value 0.0566 | S. cerevisiae deletion strains, locus YNL071W, strain lat1, stronger effect = lower value 0.0612 | S. cerevisiae deletion strains, locus YNL128W, strain TEP1, stronger effect = lower value 0.0628 | S. cerevisiae deletion strains, locus YNL153C, strain GIM3, stronger effect = lower value 0.0713 and 0.0822 | S. cerevisiae deletion strains, locus YNL209W, strain ssb2, stronger effect = lower value 0.0633 | S. cerevisiae deletion strains, locus YNL224C, strain SQS1, stronger effect = lower value 0.826 | S. cerevisiae deletion strains, locus YNL233W, strain BNI4, stronger effect = lower value 0.0552 | S. cerevisiae deletion strains, locus YNL248C, strain rpa49, stronger effect = lower value 0.0871 | S. cerevisiae deletion strains, locus YNL250W, strain rad50, stronger effect = lower value 0.101 | S. cerevisiae deletion strains, locus YNL271C, strain bni1, stronger effect = lower value 0.0626 | S. cerevisiae deletion strains, locus YNL298W, strain CLA4, stronger effect = lower value 0.0625 | S. cerevisiae deletion strains, locus YNL307C, strain MCK1, stronger effect = lower value 0.0743 | S. cerevisiae deletion strains, locus YNL322C, strain KRE1 (second series), stronger effect = lower value 0.299 | S. cerevisiae deletion strains, locus YNR049C, strain mso1, stronger effect = lower value 0.0582 | S. cerevisiae deletion strains, locus YNR052C, strain pop2, stronger effect = lower value 0.851 | S. cerevisiae deletion strains, locus YOL006C, strain TOP1, stronger effect = lower value 0.102 | S. cerevisiae deletion strains, locus YOR001W, strain rrp6, stronger effect = lower value 0.459 | S. cerevisiae deletion strains, locus YOR061W, strain CKA2, stronger effect = lower value 0.0469 | S. cerevisiae deletion strains, locus YOR069W, strain VPS5, stronger effect = lower value 0.0489 | S. cerevisiae deletion strains, locus YOR070C, strain gyp1, stronger effect = lower value 0.0603 | S. cerevisiae deletion strains, locus YOR080W, strain dia2, stronger effect = lower value 0.803 | S. cerevisiae deletion strains, locus YOR083W, strain WHI5 (second series), stronger effect = lower value 0.0766 | S. cerevisiae deletion strains, locus YOR083W, strain WHI5, stronger effect = lower value 0.0645 | S. cerevisiae deletion strains, locus YOR106W, strain vam3, stronger effect = lower value 0.0667 | S. cerevisiae deletion strains, locus YOR136W, strain idh2, stronger effect = lower value 0.0722 | S. cerevisiae deletion strains, locus YOR184W, strain ser1, stronger effect = lower value 0.0757 | S. cerevisiae deletion strains, locus YOR231W, strain MKK1, stronger effect = lower value 0.118 | S. cerevisiae deletion strains, locus YOR265W, strain rbl2, stronger effect = lower value 0.0602 | S. cerevisiae deletion strains, locus YOR270C, strain vph1, stronger effect = lower value 0.103 | S. cerevisiae deletion strains, locus YOR316C, strain cot1, stronger effect = lower value 0.063 | S. cerevisiae deletion strains, locus YPL051W, strain arl3, stronger effect = lower value 0.0663 | S. cerevisiae deletion strains, locus YPL055C, strain LGE1, stronger effect = lower value 0.0731 | S. cerevisiae deletion strains, locus YPL078C, strain atp4, stronger effect = lower value 0.707 | S. cerevisiae deletion strains, locus YPL106C, strain sse1, stronger effect = lower value 0.105 | S. cerevisiae deletion strains, locus YPL240C, strain hsp82, stronger effect = lower value 0.0588 | S. cerevisiae deletion strains, locus YPL256C, strain CLN2, stronger effect = lower value 0.113 | S. cerevisiae deletion strains, locus YPR119W, strain clb2, stronger effect = lower value 0.0638 | S. cerevisiae deletion strains, locus YPR141C, strain kar3, stronger effect = lower value 0.0669 | S. cerevisiae deletion strains, locus YPR163C, strain tif3, stronger effect = lower value 0.0717 | S. cerevisiae deletion strains, locus YPR167C, strain met16, stronger effect = lower value 0.0625 | S. cerevisiae deletion strains, strain wtn01, stronger effect = lower value 0.0617 | S. cerevisiae strains, strain wild type, stronger effect = lower value 0.0481
